“And” between values parts separate entries of the source, which are not always exact repeats. Equal values may be shown once. Hit rate of the full screen: of about 320,000 compounds, about 2,100 (0.66%) were called active. Not shown: some 53% with an inconclusive outcome. Calls follow the shape of the dose curve; as a rule, active = well fitted inhibition curve with a large enough effect in the signal ratio, with a control signal flat (not every such curve was filed as active); inconclusive = small, poorly fitted or top-dose-only effect, or effect the other way, or a change in a side signal; inactive = flat fitted curve, though single readings scatter; the % refers to the signal ratio. The sample as a whole holds a higher share of actives than the screen did.
Potency is read from the fitted curve at half-maximal effect.

This assay is described as follows: qHTS Assay for Lipid Storage Modulators in Drosophila S3 Cells.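 As to cell number change: cells counted by Cell Tracker Red CMTPX staining in the red channel.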 As to lipid storage change, negative = inhibition: % is scaled to controls: 0 for no effect and ±100 for the full control effect. The settings on record: BODIPY lipid droplet fluorescence, 18-24 h, cells fed with added oleic acid; cell number change: measured here: cell count max response; series mostly up to 46.1 µM; lipid storage change, negative = inhibition: at the top concentration. A digest of the protocol:
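Laser-scanning cytometry quantifies lipid droplet accumulation (500–530 nm total intensity; droplet/cell object ratio) in oleic acid-fed (400 uM added) Drosophila S3 cells treated with a concentration series. 20 uM Triacsin C defined 100% inhibition.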
As for `O=C(/C=C\c1ccc(-c2cccc([N+](=O)[O-])c2)o1)N1CCOCC1`, the “lipid storage change, negative = inhibition” value is 0.516% (inactive) and the cell number change was 1.96%.

For `O=C(NNC(=O)c1ccccc1O)c1ccc(NS(=O)(=O)c2ccc(F)c(F)c2)cc1`, the “lipid storage change, negative = inhibition” value was 8.77% (inactive) and the cell number change is 6.77%.

As for `O=C(Cc1ccccc1)NNC1CC(=O)N(c2ccccc2)C1=O` (stereo not given), the “lipid storage change, negative = inhibition” value is 10.5% (inactive) and the cell number change is 0.451%.

As for `Cc1sc2ncnc(SCC(=O)N3CCOCC3)c2c1C`, the “lipid storage change, negative = inhibition” value was 11.6% (inactive) and the cell number change is -10.8%.

In the case of `Cc1ccc(C)c(NC(=O)c2ccc[n+](Cc3ccc([N+](=O)[O-])cc3)c2)c1`, the “lipid storage change, negative = inhibition” value is -3.16% (inactive) and the cell number change is 11.2%.

For `CNC(=O)C1CCC(=O)N1Cc1ccccc1Cl` (stereo not given), the Potency is 29.1 µM (active) and the cell number change turned out to be -10.4%.

In the case of `CC(C(=O)Nc1ccc(F)c(F)c1F)N(C)Cc1cccs1` (stereo not given), the “lipid storage change, negative = inhibition” value is -15.3% (inactive) and the cell number change is 25.5%.

`O=C(NC(Cc1ccccc1)C(=O)O)c1ccccc1` (stereo not given): the “lipid storage change, negative = inhibition” value is -0.615% (inactive) and the cell number change is -3.84%.

In the case of `CCCNC(=O)Cn1cnc2sc(C(=O)N3CCN(CCC)CC3)c(C)c2c1=O`, the Potency was 32.6 µM (active) and the cell number change came out at -2.16%.

In the case of `CS(=O)(=O)c1ccc(C(=O)NCc2ccc(F)cc2)cc1`, the “lipid storage change, negative = inhibition” value was 1.05% (inactive) and the cell number change is 23%.

In the case of `Cc1ccccc1NC(=O)CCc1nnc2ccc(N3CCC4(CC3)OCCO4)nn12`, the “lipid storage change, negative = inhibition” value is -6.37% (inactive) and the cell number change was 15.5%.

For `O=C(c1ccccc1Oc1ccccc1)N1CCN(c2ccc(F)cc2)CC1`, the “lipid storage change, negative = inhibition” value is -12.6% (inactive) and the cell number change was determined as 14.1%.

Consider `O=C(COc1ccc(Cl)cc1Cl)N/N=C/c1ccc(OC2OC(CO)C(O)C(O)C2O)cc1` (stereo not given), for which the compound was called inactive and the cell number change is 14.9%.

`CCOC(=O)c1sc2nc3n(c(=O)c2c1C)CCCCC3`: the “lipid storage change, negative = inhibition” value is 14.1% (inactive) and the cell number change was determined as -6.59%.

For the compound `O=C1C(Cl)=C(Nc2ccc3cn[nH]c3c2)C(=O)c2ccccc21`, the Potency is 5.8 µM (active) and the cell number change is -29.2%.

Turning to `O=c1c2cc(Br)ccc2[nH]c(=S)n1Cc1ccccc1`, the “lipid storage change, negative = inhibition” value is 48.1% (inactive).

Consider `Cc1ccc(N/C(N)=N/c2nc3c(c(=O)[nH]2)CCCC3)c(C)c1`, for which the “lipid storage change, negative = inhibition” value was -16.9% (inactive) and the cell number change is 25.1%.

Turning to `Cc1c(C(=O)N(CCC#N)c2ccccc2)sc2nc3n(c(=O)c12)CCCC3`, the outcome was inactive and the cell number change was 7.46%.

`O=[N+]([O-])c1cccc(S(=O)(=O)N/N=C\c2ccc3c(c2)OCO3)c1`: the “lipid storage change, negative = inhibition” value was -28.7% (inactive) and the cell number change was -21.8%.

In the case of `CCc1nn(CC(=O)NCCCN(CC)CC)c(=O)c2cc3sc(C)cc3n12`, the “lipid storage change, negative = inhibition” value was 11% (inactive) and the cell number change amounted to 7.9%.

On to `O=C(c1ccco1)N1CCN(C(=O)C2CC2)CC1`, for which the “lipid storage change, negative = inhibition” value was -0.297% (inactive) and the cell number change was 3.46%.

As for `O=C(COc1ccc2c(c1)oc(=O)c1ccccc12)NCCCN1CCOCC1`, the “lipid storage change, negative = inhibition” value is 19.8% (inactive) and the cell number change was 13.8%.

Turning to `O=c1c2ccccc2nnn1CCN1CCOCC1`, the “lipid storage change, negative = inhibition” value was -21.6% (inactive) and the cell number change was -18.2%.

Turning to `Cc1ccc(NC(=O)CCC(=O)n2nc(C)cc2C)c(C)c1`, the Potency is 18.4 µM (active).

On to `Cc1cccc(C)c1NC(=O)CNC(=O)C1CCCN(C(=O)c2ccc(Cl)cc2)C1` (stereo not given), for which the “lipid storage change, negative = inhibition” value was 10.7% (inactive) and the cell number change was 1.48%.

Turning to `COc1ccc(NC(=O)CCN2CCCCC2)cc1`, the Potency was 18.4 µM (active) and the cell number change was -13.9%.

Take `Cc1cc(NC(=O)c2ccc(S(=O)(=O)N(C)CC3CCCO3)cc2)no1` (stereo not given): the “lipid storage change, negative = inhibition” value was 0.714% (inactive).

Take `Cc1ccccc1N=C1N=C(N)c2ccccc21`: the “lipid storage change, negative = inhibition” value is 3.18% (inactive) and the cell number change stood at 4.71%.

As for `Cc1ccc(NS(=O)(=O)N(C)C)cc1`, the compound was called inactive.

With `O=C(O)CSc1nc2sc3c(c2c(=O)n1-c1ccccc1)CCC3`, the “lipid storage change, negative = inhibition” value was 2.01% (inactive) and the cell number change turned out to be 10.3%.

Consider `Fc1cccc(Nc2ncnc3[nH]ncc23)c1`, for which the call was inactive.

Consider `CCCCC[n+]1ccn(C2=C([O-])c3ccccc3C(=O)/C2=N\S(=O)(=O)c2ccc(Br)cc2)c1`, for which the result was inactive.

With `COc1ccccc1CNS(=O)(=O)c1c(C)[nH]c(C)c1C(=O)N1CCCCC1`, the Potency was 18.4 µM (active) and the cell number change came out at -19.3%.

For `CCn1c(CNC(=O)COc2c(C)cccc2C)nnc1SCC(=O)Nc1nccs1`, the “lipid storage change, negative = inhibition” value is 11.3% (inactive) and the cell number change is -11%.

For the compound `O=C1COc2ccc(S(=O)(=O)N3CCN(c4cccc(Cl)c4)CC3)cc2N1`, the “lipid storage change, negative = inhibition” value was 8.29% (inactive) and the cell number change came to -0.295%.

With `COc1ccc(Cn2c(CCC(=O)N3CCN(c4ccccn4)CC3)nc3ncccc3c2=O)cc1`, the “lipid storage change, negative = inhibition” value is 7.18% (inactive) and the cell number change was -8.69%.

For the compound `Cc1ccc(CSCc2ccc(C(=O)NCCCN3CCOCC3)o2)cc1`, the “lipid storage change, negative = inhibition” value was -1.21% (inactive).

As for `CCCNC(=O)c1cccc(Br)c1`, the “lipid storage change, negative = inhibition” value is -5.48% (inactive).

In the case of `CNc1ccc(Oc2c(F)c(F)nc(F)c2F)cc1`, the “lipid storage change, negative = inhibition” value was 5.56% (inactive) and the cell number change is -27.7%.

`C[C@H](NC(=O)C1(c2ccccc2)CCN(C(=O)[C@H]2CSCN2C(=O)OC(C)(C)C)CC1)C(=O)O`: the Potency was -15.3% and -9.67%.

Consider `COCCn1c(Cc2ccccc2)nnc1SCC(=O)N1CCCC1=O`, for which the “lipid storage change, negative = inhibition” value is 10.9% (inactive) and the cell number change came out at 2.89%.

For `C/C(=N/Nc1ncc(C(F)(F)F)cc1Cl)c1ccncc1`, the “lipid storage change, negative = inhibition” value was -0.464% (inactive) and the cell number change is -2.18%.

Consider `COc1ccc([C@@H]2C[C@H](c3ccccc3)Oc3cc(OC)c(OC)c(OC)c32)cc1`, for which the Potency is 4.61 µM (active) and the cell number change was -18.2%.

Consider `O=S(=O)(c1ccccc1)N1CCN(S(=O)(=O)c2ccc(F)cc2)CC1`, for which the “lipid storage change, negative = inhibition” value was 28.1% (inactive) and the cell number change amounted to -2.92%.

For `Cc1cc(NC(=O)CSCC(=O)Nc2nc3ccc(F)cc3s2)no1`, the Potency was 11.6 µM (active) and the cell number change is 9.73%.

`CCc1ccc2[nH]c3nc(SCC(=O)NCC4CCCO4)nnc3c2c1` (stereo not given): the “lipid storage change, negative = inhibition” value is -11.3% (inactive) and the cell number change stood at 8.06%.

Regarding `CCN(C(=O)COC(=O)CCCOc1ccccc1)c1c(N)n(Cc2ccccc2)c(=O)[nH]c1=O`, the “lipid storage change, negative = inhibition” value is -0.952% (inactive) and the cell number change is -12.5%.

Turning to `COc1ccc(S(=O)(=O)Nc2ccc(NC(C)=O)cc2)cc1`, the “lipid storage change, negative = inhibition” value was 13.9% (inactive) and the cell number change is 29.3%.

In the case of `COc1ccc(CN2C(=O)c3cccnc3C2=O)cc1S(=O)(=O)N1CCCCC1`, the Potency was 1.64 µM (active) and the cell number change was -13.9%.

As for `Cc1[nH]c(C)c(S(=O)(=O)NCCc2ccccc2)c1C(=O)N1CCCC1`, the compound was called inactive and the cell number change was 13.4%.

In the case of `O=C1C(=O)N(CCN2CCOCC2)C(c2ccccn2)/C1=C(/O)c1ccccc1` (stereo not given), the “lipid storage change, negative = inhibition” value is 3.62% (inactive) and the cell number change is 1.37%.

For `CC12CN(S(=O)(=O)c3ccccc3)CC(C)(CN(S(=O)(=O)c3ccccc3)C1)C2`, the call was inactive and the cell number change was 1.2%.

`COc1ccc(NS(=O)(=O)c2ccc(C(=O)OC(C)C(=O)N3CCOCC3)cc2)cc1` (stereo not given): the “lipid storage change, negative = inhibition” value was -17.5% (inactive) and the cell number change is -5.78%.

With `O=c1ccn(Cc2ccccc2)c2ccccc12`, the outcome was inactive and the cell number change is -20.5%.

`COCCCNC(=O)COc1cc2c(c3oc(=O)c(C)c(C)c13)CCC(C)(C)O2`: the “lipid storage change, negative = inhibition” value is -1.02% (inactive) and the cell number change is 14.5%.

With `COc1ccc2c(c1)c(C(=O)N/N=C/c1ccc(Br)cc1)c(C)n2C`, the “lipid storage change, negative = inhibition” value was 23% (inactive) and the cell number change was 12%.

In the case of `CN(C)CCCNc1ccc(-c2cc(Nc3cccc(Cl)c3)ncn2)cn1`, the “lipid storage change, negative = inhibition” value is 8.12% (inactive) and the cell number change is 7.36%.

Regarding `Cc1cccn2c(CN3CCCC(c4ccccc4)C3)c(C(=O)N3CCOCC3)nc12` (stereo not given), the “lipid storage change, negative = inhibition” value is -8.42% (inactive) and the cell number change is -15.3%.

In the case of `Cc1ccc(S(=O)(=O)NC(C(=O)N2CCOCCOCCOCCOCC2)C(C)C)cc1` (stereo not given), the result was inactive and the cell number change is -9.21%.

Turning to `Cc1ccc(-c2cc([C@H]3[C@H]4C=CC[C@@H](C)[C@@H]4C(=O)N3Cc3ccccc3)ccc2F)cc1`, the “lipid storage change, negative = inhibition” value is 8.48% (inactive) and the cell number change was -1.15%.

Regarding `O=C(CCN1C(=O)/C(=C/c2cccs2)SC1=S)Nc1cccc(C(=O)O)c1`, the Potency is 0.164 µM (active) and the cell number change is -17.1%.

For the compound `CN1c2ccsc2C(O)=C(C(=S)Nc2ccccc2)S1(=O)=O`, the Potency is 18.4 µM (active) and the cell number change is 15.4%.

The record behind these values is PubChem BioAssay AID2685 (National Center for Advancing Translational Sciences (NCATS), 2010).
